Compound activity from PubChem BioAssay.
In the library only some 1.9% were active in any assay of this set; here they are far more common.
Jurkat tox 60K – reduces viability or proliferation of Jurkat cells; Jurkat E6.1 viability, ATP luminescence, 48 h; inhibition, % at 4 µM; 56,000 tested, 1.2% active; AID 463;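 active = inhibition above the mean inhibition of all tested compounds plus 3 SD, cut at about 28% in these data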
Her2 expr inh – inhibitors of human Her2 kinase expression. P04626. SKBR-3 HER2 protein level, AlphaScreen, 18-24 h; active compounds read low. 65,000 tested, 0.69% active. HER2 level % of control, % at 10 µM. AID 645;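 active = HER2 level under 5% of the carrier-only control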;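 note: lower value means stronger loss of Her2 protein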
SK-BR-3 tox 24h – SK-BR-3 proliferation inhibitors; SK-BR-3 viability, CellTiter-Glo ATP luminescence, 24 h; active compounds read low; viability, % at 10 µM; 41,000 tested, 0.47% active; AID 847;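 active = viability at or below the median of all test compounds minus 3 SD, in both replicates if run twice, cut at about 45% in these data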
Hits are given with their value.

CCOC(=O)N1CCN(c2nc(-c3ccc(OC)cc3)no2)CC1 was read as Jurkat tox 60K inactive and Her2 expr inh inactive.
For CCN(CC)c1ccc2cc(NC(=O)CCC(=O)O)c(=O)oc2c1 the results were Jurkat tox 60K inactive, Her2 expr inh inactive and SK-BR-3 tox 24h 43.
`CCN(CC)CCNC(=O)CCCNC(=O)Cn1cnc2sc(C)c(C)c2c1=O` gave Jurkat tox 60K inactive, Her2 expr inh inactive and SK-BR-3 tox 24h inactive.
Screening CCCCCn1c(SCC#N)nc2cc(C(=O)NCC3CCCO3)ccc2c1=O (stereo unspecified) returned Jurkat tox 60K inactive and Her2 expr inh inactive.
`N#CC1=C(N)Oc2cc(O)ccc2C1c1ccncc1` (stereo unspecified) gave Jurkat tox 60K inactive, Her2 expr inh inactive and SK-BR-3 tox 24h inactive.
For N#CC(C#N)=c1ccc2c(c1)N1C3=C(CCCC3)CC3CCCCC31N=2 (stereo unspecified) the results were Jurkat tox 60K inactive, Her2 expr inh -28 and SK-BR-3 tox 24h inactive.
CCOc1ccc(C(=O)CCN2CCCCCC2)cc1 was read as Jurkat tox 60K inactive, Her2 expr inh inactive and SK-BR-3 tox 24h inactive.
`COC(=O)c1ccc(Cl)c(NS(=O)(=O)c2ccc3c(c2)OCCO3)c1` gave Jurkat tox 60K 58 and SK-BR-3 tox 24h inactive.
`Cc1c(C#N)c(N=CN(C)C)c(C(=O)c2ccccc2)n1-c1ccccc1` gave Jurkat tox 60K inactive and Her2 expr inh inactive.
For CCOC(=O)C1(N(CC)CC)Sc2cc(C)ccc2NC1=O (stereo unspecified) the results were Jurkat tox 60K 36, Her2 expr inh inactive and SK-BR-3 tox 24h inactive.
`CCOC(=O)COc1ccc(S(=O)(=O)Nc2ccc3c(c2)OCO3)cc1` gave Jurkat tox 60K inactive, Her2 expr inh inactive and SK-BR-3 tox 24h inactive.
Cc1cccc2cc3c(N)c(C(=O)N4CCOCC4)sc3nc12 was read as Jurkat tox 60K 76, Her2 expr inh inactive and SK-BR-3 tox 24h inactive.
For CCc1ccccc1NC(=O)CSc1nnc(-c2ccco2)n1N the results were Jurkat tox 60K inactive, Her2 expr inh inactive and SK-BR-3 tox 24h inactive.
Screening Cc1cc(NC(=O)C2(c3ccccc3)CCCC2)no1 returned Jurkat tox 60K inactive, Her2 expr inh inactive and SK-BR-3 tox 24h inactive.
Screening CCn1c(C)nc2cc(-c3nc4n(n3)Cc3ccccc3-4)ccc21 returned Jurkat tox 60K 62 and Her2 expr inh inactive.
COc1ccc(C2=CC(c3ccc(OC)c(OC)c3)n3nnnc3N2)c(OC)c1 (stereo unspecified) was read as Jurkat tox 60K inactive, Her2 expr inh inactive and SK-BR-3 tox 24h inactive.
Screening c1ccc(-c2csc(-n3cnnn3)n2)cc1 returned Jurkat tox 60K inactive, Her2 expr inh inactive and SK-BR-3 tox 24h inactive.
CCOC(=O)c1c(C)[nH]c(C(=O)OCC(=O)Nc2cc(C)ccc2OC)c1C was read as Jurkat tox 60K inactive, Her2 expr inh inactive and SK-BR-3 tox 24h inactive.
Screening CCOC(=O)C1=C(C)Nc2nnnn2C1c1ccc(OC)c(Br)c1 (stereo unspecified) returned Jurkat tox 60K inactive and Her2 expr inh inactive.
`CC(C)C(c1nnnn1Cc1ccccc1)N1CCN(Cc2ccc3c(c2)OCO3)CC1` (stereo unspecified) gave Jurkat tox 60K inactive and Her2 expr inh inactive.
COc1ccc(NC(=O)CCn2cccc2)cc1 was read as Jurkat tox 60K inactive and Her2 expr inh inactive.
`Cc1onc(-c2ccccc2)c1C(=O)N1CCCSC1=Nc1ccccc1` gave Jurkat tox 60K inactive and Her2 expr inh inactive.
Screening Cc1ccccc1-n1nnnc1-c1ccccc1 returned Jurkat tox 60K inactive and Her2 expr inh inactive.
Screening Cc1cc(NC(=O)CSc2nnnn2Cc2ccccc2)no1 returned Jurkat tox 60K inactive, Her2 expr inh inactive and SK-BR-3 tox 24h inactive.
`O=C(O)C1CCCCC1C(=O)Nc1nccs1` (stereo unspecified) gave Jurkat tox 60K inactive and Her2 expr inh inactive.
Cc1cc(NC(=O)CSc2nnc(C3CC3)n2C)no1 was read as Jurkat tox 60K inactive, Her2 expr inh inactive and SK-BR-3 tox 24h inactive.
Screening CC1(C)CC2CC(C)(CN2C(=O)c2cc(-c3ccccc3O)on2)C1 (stereo unspecified) returned Jurkat tox 60K inactive and Her2 expr inh inactive.
Screening CC1=CC(C)(C)Nc2ccc(OC(=O)c3cccnc3)cc21 returned Jurkat tox 60K inactive and Her2 expr inh inactive.
For Fc1ccc(Br)cc1C1C=C(c2cccnc2)Nc2ncnn21 (stereo unspecified) the results were Jurkat tox 60K 39 and Her2 expr inh inactive.
`COC(=O)c1cc(C)sc1NC(=O)c1cccnc1` gave Jurkat tox 60K inactive, Her2 expr inh inactive and SK-BR-3 tox 24h inactive.
For C=CCOC(=O)C1=C(C)Nc2nnnn2C1c1cc(OC)ccc1OC (stereo unspecified) the results were Jurkat tox 60K inactive, Her2 expr inh -18 and SK-BR-3 tox 24h inactive.
For Cn1cccc1Cc1nnc(SCC(=O)Nc2ccc(Cl)cc2)n1-c1ccc(F)cc1 the results were Jurkat tox 60K inactive and Her2 expr inh inactive.
